Measured values published in PubChem BioAssay AID1578 (Sanford-Burnham Center for Chemical Genomics, 2009).
Where “and” joins values, the source holds several entries; their conditions need not be identical. Equal entries are not always repeated. Out of some 290,000 compounds screened, about 3,000 (1%) were called active. The entries come from a sample that favours actives as a whole. A number with no mark means an inactive call. No stated cut-off is given here; in the data, active means inhibition mostly above about 36% (no sharp cut-off); inactive means mostly below about 34%.

Test: inhibition of NOD1-driven NF-kB reporter – cell-based, luminescence, uHTS, primary screen (AID 1578);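 further: HEK-293T reporter cells stimulated with the NOD1 agonist gamma-tri-DAP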
Conditions: NOD1-driven NF-kB luciferase reporter cells, at 4 µM, active compounds read high
For `CCCCN(C)C1CCN(C(=S)Nc2ccc(OC)cc2)CC1`, the inhibition was -31.8%.
For `COc1ccccc1C(=O)CSc1n[nH]c(N)n1`, the inhibition was 65.9% (active).
`O=C(CSc1nccn1Cc1ccccc1)NC1CCCC1` gave an inhibition of 12.2%.
For `COc1cc(C(=O)Nc2ccc(Nc3ccccc3)cc2)cc(OC)c1OC`, the inhibition was -1.1%.
In the case of `COc1cc(/C=C/c2cc(C(F)(F)F)[nH]c(=O)n2)cc(OC)c1OC`, the inhibition is reported as 86.7% (active).
In the case of `CC1CCCC(C)N1C(=O)c1cccc2c1-c1ccccc1/C2=N/O` (stereo not drawn), the inhibition is reported as 75.8% (active).
Work on `Cc1ccc(S(=O)(=O)N(C)c2cc(S(=O)(=O)N3CCOCC3)c(C)cc2C)cc1` yielded an inhibition of -26.1%.
In the case of `COc1ccc(/C=C/C(=O)c2ccc(C(=O)/C=C/c3ccc(OC)c(OC)c3)cc2)cc1OC`, the inhibition is reported as -4.9%.
With `O=[N+]([O-])c1cc(Cc2ccccc2)cc(C=Nc2ccc(N3CCOCC3)cc2)c1O` the inhibition was 34%.
`COc1ccccc1N1CCN(C2CCCN(C(=O)CCC(C)=O)C2)CC1` (stereo not drawn) gave an inhibition of -21%.
In the case of `Cc1cc(Cl)cc(Cl)c1OCC(=O)NCc1ccco1`, the inhibition is reported as 20.4%.
In the case of `O=C(CSc1nc2ccccc2[nH]1)N1CCN(c2ccccc2)CC1`, the inhibition is reported as -37.6%.
In the case of `O=C(/C(=N\Nc1ccc(Br)cc1)Sc1nnnn1-c1ccccc1)c1ccccc1`, the inhibition is reported as -15%.
With `CCOc1ccc(S(=O)(=O)Nc2cc(F)ccc2F)c2cccnc12` the inhibition was -15.4%.
`COc1ccc(N(CC(=O)Nc2cc([N+](=O)[O-])ccc2C)S(C)(=O)=O)cc1OC` gave an inhibition of 1.1%.
Work on `Cc1nc(SCC(=O)N2CCN(c3ccccc3)CC2)c2oc3ccccc3c2n1` yielded an inhibition of 33.4%.
For `COc1cccc(NS(=O)(=O)c2cc3c(cc2C)N(C)CCO3)c1`, the inhibition was -2.7%.
`COc1cc(C(=O)N2CCCCCCC2)ccc1OC1CCN(C(C)=O)CC1` gave an inhibition of -27.7%.
For `O=C(CSCc1cnn(-c2ccccc2)c1-n1cccc1)NCc1cccnc1`, the inhibition was 60.7% (active).
In the case of `CCN(CC)CCCNC1=C(Cl)C(=O)c2ccccc2C1=O`, the inhibition is reported as 98.9% (active).
Compound `C=C1C(C(=O)Nc2ccc(F)cc2)C1C(=O)Nc1ccc(F)cc1` (stereo not drawn) has an inhibition of 3.1%.
`Cc1ccc(S(=O)(=O)Nc2ccccc2N2CCOCC2)cc1` gave an inhibition of -11.5%.
`CCOC(=O)c1cc(C(=O)c2cc(Br)ccc2O)coc1=N` gave an inhibition of -15.1%.
Compound `CCOc1ccc(OCc2cccc(C(=O)N(CC)CC)c2)cc1` has an inhibition of -59.7%.
In the case of `CCC(O)(CC)C(=O)N/N=C/c1cc(Br)cc(Br)c1O`, the inhibition is reported as 1.3%.
Work on `CCCC(=O)C1=C(O)C(C(=O)OC)C(C)(C)CC1=NCCCCCC(=O)O` (stereo not drawn) yielded an inhibition of -12.1%.
With `COc1ccc(NC(=O)c2ccc3c(c2)NC(=O)CS3)cc1S(=O)(=O)Nc1ccc(Br)cc1` the inhibition was 4%.
For `O=C(NNC(=S)Nc1ccc(Cl)c(Cl)c1)c1cccc([N+](=O)[O-])c1`, the inhibition was -11.1%.
With `COc1ccc(-c2nc3ccccc3c(=O)n2NC(=O)Cc2ccccc2)cc1` the inhibition was -18.8%.
In the case of `O=C1c2cccc3cccc(c23)C(=O)N1Cc1ccccc1`, the inhibition is reported as -16.9%.
With `CC1=C(C(=O)OCc2ccccc2)C(c2ccccc2Cl)NC(=O)N1CCCCCC(=O)O` (stereo not drawn) the inhibition was 68.6% (active).
Compound `O=C(NCc1ccccc1)C1=C[C@H](c2csc3ccccc23)C[C@H](OCc2ccc(CO)cc2)O1` has an inhibition of -5.8%.
In the case of `Cc1nnc(SCC(=O)c2ccccc2F)n1Cc1ccccc1`, the inhibition is reported as -6.1%.
With `Cc1ccc(NC(=O)CN2CCN(C(=O)C3CCCO3)CC2)c(C)c1` (stereo not drawn) the inhibition was -8.7%.
Work on `Cc1occc1C(=O)O/N=C(\N)c1ccccc1` yielded an inhibition of -8.7%.
Compound `COc1ccc(C)cc1Nc1n[n+](-c2ccccc2)c(-c2ccc(NC(C)=O)cc2)s1` has an inhibition of -19%.
`O=C(NCCc1c[nH]c2ccccc12)c1ccc([N+](=O)[O-])cc1` showed an inhibition of -37.7%.
Compound `O=[N+]([O-])c1ccc(Cl)c(CN2CCN(c3ncccn3)CC2)c1` has an inhibition of -27.2%.
In the case of `COc1cc(NC(=O)CN2CCCCC2)c(C)cc1[N+](=O)[O-]`, the inhibition is reported as -16.1%.
Compound `CC(NC(=O)/C(=C\c1ccco1)NC(=O)c1ccco1)C(=O)O` (stereo not drawn) has an inhibition of -6.1%.
Work on `NNC(=O)c1cccn(Cc2cccc(C(F)(F)F)c2)c1=O` yielded an inhibition of -7.3%.
Work on `Cc1ccc(S[C@@H](CCN2CC[C@H](O)CCC2=O)c2ccccc2)cc1` yielded an inhibition of -12.3%.
Compound `CCCC(=O)NC(C)c1nc2ccccc2n1C(C)C` (stereo not drawn) has an inhibition of -2.5%.
With `COc1ccc(S(=O)(=O)N2CCC(NC(=O)c3cccc(F)c3)CC2)cc1` the inhibition was -7.7%.
Compound `CS(=O)(=O)N(CCCC(=O)N1CCCCCC1)c1cccc(Cl)c1` has an inhibition of 0.2%.
For `CC1(C)Oc2nc3ccccc3n2/C1=C\C#N`, the inhibition was 42% (active).
In the case of `CCOC(=O)c1ccc(NC(=O)CN2C(=O)C(CC)SC(CC)C2=O)cc1` (stereo not drawn), the inhibition is reported as -15.5%.
For `O=C1NCCc2c1[nH]c1ccccc21`, the inhibition was 10.2% and -8.1%.
With `COc1ccccc1N1CCN(c2ccc([N+](=O)[O-])cc2Cl)CC1` the inhibition was 7.1%.
Compound `FC(F)(F)c1cccc(-c2ccc(/C=N/Nc3nncc(-c4ccccc4)n3)o2)c1` has an inhibition of -58.3%.
In the case of `O=C(c1n[nH]c(=O)c2ccccc12)N1CCN(Cc2ccc3c(c2)OCO3)CC1`, the inhibition is reported as 3.4%.
In the case of `O=c1oc2ccccc2cc1-c1cn2ccccc2n1`, the inhibition is reported as 64.7% (active).
Work on `CCOCCc1nnc(NC(=O)C(C)Oc2ccccc2)s1` (stereo not drawn) yielded an inhibition of -60.4%.
`NC(=O)c1ccc(C(=O)N/N=C/c2cccc(Oc3ccccc3)c2)cc1` showed an inhibition of -28.7%.
With `N#Cc1cc(NC(=O)c2ccc(F)cc2)c(=O)n2c1[nH]c1ccccc12` the inhibition was 67.8% (active).
`O=C(c1cc2ccccn2n1)N1CCN(c2cccc(C(F)(F)F)c2)CC1` gave an inhibition of 19.8%.
Compound `NC(=O)c1c(NC(NC(=O)c2ccco2)(C(F)(F)F)C(F)(F)F)sc2c1CCCC2` has an inhibition of -24.2%.
For `COc1ccc(C(=O)N2CCN(c3nc4ccccc4o3)CC2)cc1OC`, the inhibition was 19.2%.
For `CCN(CC)CCNC(=O)c1cn(CC)c2ccc(S(=O)(=O)N(C)C)cc2c1=O`, the inhibition was -4.5%.
`COc1ccc(NC(=O)Nc2nnc(-c3ccco3)s2)cc1` gave an inhibition of -7.3%.
`Cc1[nH]n2c(=O)cc(C(C)C)nc2c1-c1ccccc1` gave an inhibition of -8.4%.
With `Cc1nc2cc(NS(=O)(=O)c3cccc4cccnc34)ccc2s1` the inhibition was -11.7%.
`CCNC(=S)N1CCN(c2ccc([N+](=O)[O-])cc2)CC1` gave an inhibition of 16%.
For `COC(=O)c1cc(=O)n(Cc2ccc3c(c2)OCO3)c(=Nc2ccccc2)s1`, the inhibition was 73.6% (active).
`COc1ccc(C(NC(C)=O)c2cc(Cl)c3cccnc3c2O)cc1` (stereo not drawn) gave an inhibition of -6.4%.
Compound `CCCCCCCN1C=CC(=O)CC1` has an inhibition of 2%.
Compound `CCOC(=O)COc1c(Br)cc(C2NC(=O)NC(C)=C2C(C)=O)cc1OC` (stereo not drawn) has an inhibition of -12.4%.
With `CCCCN(CCCC)c1ncnc2nc[nH]c12` the inhibition was 84.5% (active).
Work on `COc1ccc(NC(=S)N2CCN(c3ccccn3)CC2)cc1` yielded an inhibition of -4.7%.
With `COc1ccc(C2NC(=O)NC(C)=C2C(=O)OCc2ccc3c(c2)OCO3)cc1OC` (stereo not drawn) the inhibition was 15.1%.
In the case of `O=C1/C(=C/c2ccc(O)cc2)COc2ccccc21`, the inhibition is reported as -6.1%.
With `CN(C)c1ccc(/C=C/c2c([N+](=O)[O-])c(=O)n(C)c(=O)n2C)cc1` the inhibition was -9.1%.
`CCN(CC)S(=O)(=O)c1ccc(-c2ccc(S(=O)(=O)N(CC)CC)cc2)cc1` gave an inhibition of 39.7%.
For `CCOc1ccccc1N(C)S(=O)(=O)c1ccc2c(c1)N(C(C)=O)CCO2`, the inhibition was 5.2%.
For `Cc1cc(NC(=O)Nc2ccc(Cl)cc2)n(C)n1`, the inhibition was -7.2%.
`Oc1c(Br)cc(Br)cc1C=Nc1ccc2[nH]ncc2c1` gave an inhibition of 8.5%.
Work on `CN(C)S(=O)(=O)c1cccc(C(=O)Nc2ccccc2N2CCCCC2)c1` yielded an inhibition of -14.5%.
`CNC(=S)NCCc1ccc(OC)c(OC)c1` gave an inhibition of 24.7%.
With `CC(=O)Nc1ccc(NC(=O)C(C)Sc2nnc(-c3cccs3)o2)cc1` (stereo not drawn) the inhibition was -14.2%.
Compound `O=[N+]([O-])c1cccnc1N/N=C/c1ccccc1O` has an inhibition of -18.6%.
In the case of `COC(=O)c1c(NC(=O)CCl)sc(C(=O)N2CCOCC2)c1C`, the inhibition is reported as 80.5% (active).
With `CN1CCN(CC(=O)N2c3ccccc3C(=O)Nc3cccnc32)CC1` the inhibition was -42.1%.
Work on `CC(=O)Nc1ccc(NC(=O)CSc2nc3nc(-c4cccs4)cc(C(F)(F)F)c3c(=O)[nH]2)cc1` yielded an inhibition of -6.3%.
For `COc1cccc(C(=O)N/N=C/C(Br)=C/c2ccccc2)c1`, the inhibition was 63.6% (active).
Compound `Cn1ccs/c1=N\C(=O)Nc1ccccc1` has an inhibition of -7.2%.
In the case of `O=C1N(c2ccccc2)C[C@@H]2C[C@@H](c3cccs3)N3CCC[C@@]123`, the inhibition is reported as -35.1%.
`O=C(/C=C/c1ccc([N+](=O)[O-])cc1)Nc1cccnc1` showed an inhibition of -4.6%.
With `Cc1ccccc1OCCCC(=O)Nc1nncs1` the inhibition was 51.4% (active).
With `COc1ccccc1CNC(=O)COC(=O)CNS(=O)(=O)c1ccc(C)cc1` the inhibition was -3%.
For `Cn1c2c(c(=O)n(C)c1=O)C(CC(=O)Nc1ccccc1)C(=O)N2` (stereo not drawn), the inhibition was -23.5%.
Work on `O=C(Cc1ccc(-c2ccccc2)cc1)Nc1ccccc1` yielded an inhibition of -1.9%.
For `Cc1ccc(C(=O)NCC(=O)N2CCN(S(=O)(=O)c3cccs3)CC2)s1`, the inhibition was -28.4%.
With `CCCN=C(C)c1c(-c2ccccc2)[nH]n(-c2nc3ccccc3s2)c1=O` the inhibition was 7.3%.
